Assay results: PubChem BioAssay (Tox21)
Unmarked numbers belong to inactive results. Records with an inconclusive call do not appear. A call without a number means that no potency is given here. Activity calls are given as the source filed them. Unless noted, calls come from the whole dose curve; as a rule, active = well fitted curve in the direction sought with a large enough effect in the repeat runs; inconclusive = weak or mixed curves; inactive = no such curve, though single readings can be large; an effect the other way counts as inactive or inconclusive.

What was measured:
[1] = qHTS assay to identify small molecule agonists of the hypoxia (HIF-1) signaling pathway - cell viability counter screen (AID 1224844; calls by dose curve; note: nearly all actives have a fitted effect of over 50% in size; note: potency is the fitted concentration of half-maximal effect)
Summary of the method: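 In this counter screen, HRE-bla ME-180 cell viability after 17 hrs of compound exposure at 37C was read by CellTiter-Glo luminescence, multiplexed with the beta-lactamase reporter measurement.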

[2] = qHTS assay to identify small molecule agonists of H2AX (AID 1224845; active = well fitted activation curve with a large enough effect in the signal ratio in the repeat runs, not every such curve was filed as active; the % refers to the signal ratio; note: potency is the fitted concentration of half-maximal effect)
Summary of the method: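 Phospho-H2AX Ser139 measured by HTRF (ex 320 nm; em 665 and 620 nm) after 24 hr antibody incubation. Compounds, 15 concentrations, 0.76% DMSO, were applied to CHO-K1 cells for 3hr at 37C before lysis.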

[3] = qHTS assay to identify small molecule antagonists of the estrogen related receptor (ERR) signaling pathway from Tox21 library (AID 1224848); note: nearly all actives have a fitted effect of over 50% in size; note: potency is the fitted concentration of half-maximal effect
Summary of the method: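 Luciferase luminescence (ONE-Glo, 30 min room temperature) was the read-out. Cells of the NTP-supplied ERR line, 2,000 per well, were given 6 h at 37 C before compound addition in DMSO and 18 h exposure at 37 C.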

[4] = qHTS assay to identify small molecule agonists of the estrogen related receptor (ERR) signaling pathway from Tox21 library (AID 1224849; calls by dose curve; note: nearly all actives have a fitted effect of over 15% in size); details: ERR reporter cell line, ONE-Glo luciferase, 18 h; at 92.4 µM (top of the series) unless noted
Summary of the method: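 Luciferase activity in ERR pathway reporter cells served as the agonist readout; exposure lasted 18 h at 37 C, with ONE-Glo detection after 30 min at room temperature.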

[5] = qHTS RealTime-Glo MT Cell Viability Assay in HepG2 cells - 24 hour (AID 1224867); note: nearly all actives have a fitted effect of over 50% in size; note: potency is the fitted concentration of half-maximal effect
Summary of the method: (§1)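 Luminescence read-out: viable HepG2 cells reduce a prosubstrate to a NanoLuc substrate, giving a signal proportional to live cell number. Reads taken at 0, 8, 16, 24, 32 and 40 h of compound exposure at 37 C.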

[6] = qHTS RealTime-Glo MT Cell Viability Assay in HEK293 cells - 32 hour (AID 1224868); note: nearly all actives have a fitted effect of over 50% in size; note: potency is the fitted concentration of half-maximal effect
Summary of the method: (§2)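 Nonlytic real-time viability readout: viable cells convert prosubstrate to NanoLuc substrate, giving luminescence proportional to live cell number. HEK293, 600 cells/well, compound added after 5 h, continuous culture at 37 C.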

[7] = A CellTox Green Cytotoxicity Assay to monitor cytotoxicity in HEK293 cells - 0 hour (AID 1224869); note: nearly all actives have a fitted effect of over 50% in size
Summary of the method: (§3)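 Real-time, in one plate: 600 HEK293 cells/well with dead-cell DNA dye, pinned compound after 5 h, 37 C incubation over 40 h; viable cells give no appreciable fluorescence.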

[8] = qHTS RealTime-Glo MT Cell Viability Assay in HepG2 cells - 40 hour (AID 1224870); note: nearly all actives have a fitted effect of over 50% in size; note: potency is the fitted concentration of half-maximal effect
Summary of the method: (§4)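 Real-time viability: cells seeded at 600 per well together with NanoLuc and cell-permeant prosubstrate, compounds added after 5 h incubation. Luminescence tracked at 0, 8, 16, 24, 32 and 40 h of exposure.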

[9] = A CellTox Green Cytotoxicity Assay to monitor cytotoxicity in HEK293 cells - 40 hour (AID 1224871); note: nearly all actives have a fitted effect of over 45% in size; note: potency is the fitted concentration of half-maximal effect
Summary of the method: as §3

[10] = qHTS RealTime-Glo MT Cell Viability Assay in HEK293 cells - 16 hour (AID 1224872); note: nearly all actives have a fitted effect of over 50% in size; note: potency is the fitted concentration of half-maximal effect
Summary of the method: as §2

[11] = qHTS RealTime-Glo MT Cell Viability Assay in HEK293 cells - 40 hour (AID 1224874); details: RealTime-Glo luminescence; max response: stronger effect = lower value; note: nearly all actives have a fitted effect of over 50% in size; note: potency is the fitted concentration of half-maximal effect
Summary of the method: (§5)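 Kinetic, non-lysing viability readout. Seed HEK293 (600/well) with reagent, incubate 5 h at 37 C/5% CO2, pin 23 nL compound in DMSO, incubate at 37 C, read luminescence at 0, 8, 16, 24, 32, 40 h.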

[12] = A CellTox Green Cytotoxicity Assay to monitor cytotoxicity in HEK293 cells - 24 hour (AID 1224875); note: nearly all actives have a fitted effect of over 45% in size; note: potency is the fitted concentration of half-maximal effect
Summary of the method: as §3

[13] = A CellTox Green Cytotoxicity Assay to monitor cytotoxicity in HepG2 cells - 24 hour (AID 1224878); note: nearly all actives have a fitted effect of over 45% in size; note: potency is the fitted concentration of half-maximal effect
Summary of the method: (§6)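 Cytotoxicity was tracked as dead-cell DNA fluorescence in HepG2 cells treated with test compounds at 37 C; each time-point value comes from one kinetic series spanning 0, 8, 16, 24, 32 and 40 h.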

[14] = A CellTox Green Cytotoxicity Assay to monitor cytotoxicity in HepG2 cells - 40 hour (AID 1224879); note: nearly all actives have a fitted effect of over 40% in size; note: potency is the fitted concentration of half-maximal effect
Summary of the method: as §6

[15] = qHTS RealTime-Glo MT Cell Viability Assay in HEK293 cells - 0 hour (AID 1224880); note: top concentration of the series differs between compounds; nearly all actives have a fitted effect of over 45% in size
Summary of the method: as §5

[16] = qHTS assay to identify small molecule agonists of H2AX - cell viability counter screen (AID 1224847; calls by dose curve; note: top concentration of the series differs between compounds; nearly all actives have a fitted effect of over 30% in size)
Summary of the method: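 Quantitative HTS viability measurement: CHO-K1 wild-type cells in serum (10% FBS) medium, short 3 hr drug exposure at 37C with 0.76% DMSO, CellTiter-Glo luminescent detection.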

[17] = qHTS RealTime-Glo MT Cell Viability Assay in HepG2 cells - 8 hour (AID 1224873); note: nearly all actives have a fitted effect of over 55% in size
Summary of the method: as §4

[18] = A CellTox Green Cytotoxicity Assay to monitor cytotoxicity in HepG2 cells - 16 hour (AID 1224876); note: nearly all actives have a fitted effect of over 45% in size; note: potency is the fitted concentration of half-maximal effect
Summary of the method: as §6

[19] = qHTS RealTime-Glo MT Cell Viability Assay in HepG2 cells - 32 hour (AID 1224877); note: nearly all actives have a fitted effect of over 55% in size; note: potency is the fitted concentration of half-maximal effect
Summary of the method: as §1

[20] = qHTS assay to identify small molecule agonists of the hypoxia (HIF-1) signaling pathway (AID 1224846; active = well fitted activation curve with a large enough effect in the signal ratio in the repeat runs, not every such curve was filed as active; the % refers to the signal ratio; note: potency is the fitted concentration of half-maximal effect)
Summary of the method: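 ME-180 HRE-bla reporter cells; compounds in DMSO, 17 h at 37C; read-out beta-lactamase via CCF4-AM FRET.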

C=CC(=O)OCCn1c(=O)n(CCOC(=O)C=C)c(=O)n(CCOC(=O)C=C)c1=O
Potency [1]: 12.3 µM (active)
Potency [2]: 25.3 µM (active)
Potency [3]: inactive
activity change, positive = activation [4]: -78.2%
Potency [5]: 21.9 µM (active)
Potency [6]: 11 µM (active)
Potency [7]: inactive
Potency [8]: 19.5 µM (active)
Potency [9]: 21.9 µM (active)
Potency [10]: 11 µM (active)
Potency [11]: 11 µM (active)
Potency [12]: 49 µM (active)
Potency [13]: 49 µM (active)
Potency [14]: 21.9 µM (active)
Potency [15]: inactive

COC(=O)C1=C(C)NC(C)=C(C(=O)OCCc2ccc(N3CCN(C(c4ccccc4)c4ccccc4)CC3)cc2)C1c1cccc([N+](=O)[O-])c1 (stereo not given)
Potency [1]: inactive
Potency [2]: inactive
Potency [16]: inactive
Potency [5]: inactive
Potency [7]: inactive
Potency [8]: inactive
Potency [9]: inactive
Potency [10]: inactive
Potency [17]: inactive
max response [11]: 0.767%
Potency [12]: inactive
Potency [18]: inactive
Potency [13]: inactive
Potency [14]: inactive
Potency [15]: inactive

O=C(Oc1cccc2cccnc12)c1ccccc1
Potency [1]: 7.56 µM (active)
Potency [2]: 9.82 µM (active)
Potency [3]: 0.133 µM (active)
activity change, positive = activation [4]: -60.1% [at 42.5 µM]
Potency [5]: inactive
Potency [6]: inactive
Potency [7]: inactive
Potency [8]: 5.35 µM (active)
Potency [10]: inactive
Potency [17]: inactive
max response [11]: -33.8%
Potency [12]: inactive
Potency [14]: 0.477 µM (active)
Potency [15]: inactive

CCN(C(=O)c1cc(C)cc(OC[C@H](C)Nc2ccncc2)c1)C(C)C
Potency [1]: inactive
Potency [2]: inactive
Potency [16]: inactive
Potency [5]: inactive
Potency [6]: inactive
Potency [7]: inactive
Potency [8]: inactive
Potency [9]: inactive
Potency [10]: inactive
Potency [17]: inactive
max response [11]: -9.99%
Potency [12]: inactive
Potency [18]: inactive
Potency [14]: inactive
Potency [15]: inactive

Cc1onc(-c2ccccc2Cl)c1C(=O)N[C@@H]1C(=O)N2[C@@H]1SC(C)(C)[C@@H]2C(=O)O
Potency [1]: inactive
Potency [2]: inactive
Potency [16]: inactive
Potency [5]: inactive
Potency [6]: inactive
Potency [7]: inactive
Potency [8]: inactive
Potency [9]: inactive
Potency [10]: inactive
Potency [17]: inactive
max response [11]: -0.669%
Potency [12]: inactive
Potency [18]: inactive
Potency [19]: inactive
Potency [13]: inactive
Potency [14]: inactive
Potency [15]: inactive

Clc1ccc2n[nH]nc2c1
Potency [1]: inactive
Potency [2]: inactive
Potency [16]: inactive
Potency [5]: inactive
Potency [7]: inactive
Potency [8]: inactive
Potency [9]: inactive
Potency [10]: inactive
Potency [17]: inactive
max response [11]: 4.16%
Potency [12]: inactive
Potency [18]: inactive
Potency [19]: inactive
Potency [13]: inactive
Potency [14]: inactive
Potency [15]: inactive

c1cc(C(c2ccc(OCC3CO3)cc2)c2ccc(OCC3CO3)cc2)ccc1OCC1CO1 (stereo not given)
Potency [1]: inactive
Potency [2]: inactive
Potency [16]: inactive
Potency [8]: 54.9 µM (active)
Potency [10]: inactive
Potency [17]: inactive
Potency [12]: inactive
Potency [18]: inactive
Potency [13]: inactive
Potency [14]: inactive
Potency [15]: inactive

CCN(CC)CCNC(=O)c1c(C)[nH]c(/C=C2\C(=O)Nc3ccc(F)cc32)c1C
Potency [1]: 9.52 µM (active)
Potency [20]: inactive
Potency [5]: 21.3 µM (active)
Potency [6]: 10.7 µM (active)
Potency [8]: 15.1 µM (active)
Potency [9]: 23.9 µM (active)
Potency [10]: 10.7 µM (active)
Potency [11]: 8.49 µM (active)
Potency [12]: 23.9 µM (active)
Potency [18]: 21.3 µM (active)
Potency [19]: 19 µM (active)
Potency [13]: 19 µM (active)
Potency [14]: 9.52 µM (active)
Potency [15]: inactive

O=C1CCCc2c1cc1ccc3cccc4ccc2c1c34
Potency [1]: 44.2 µM (active)
Potency [20]: 49.6 µM (active)
Potency [5]: inactive
Potency [6]: 11.1 µM (active)
Potency [7]: inactive
Potency [8]: inactive
Potency [11]: 9.89 µM (active)
Potency [12]: inactive
Potency [18]: inactive
Potency [19]: inactive
Potency [13]: inactive
Potency [14]: inactive
Potency [15]: inactive

CCCCCCC[N+](CC)(CC)CCCCc1ccc(Cl)cc1
Potency [1]: inactive
Potency [2]: inactive
Potency [16]: inactive
Potency [6]: 1.9 µM (active)
Potency [7]: inactive
Potency [8]: 23.9 µM (active)
Potency [17]: inactive
Potency [11]: 1.9 µM (active)
Potency [12]: inactive
Potency [18]: 26.8 µM (active)
Potency [19]: 23.9 µM (active)
Potency [13]: 26.8 µM (active)
Potency [14]: 23.9 µM (active)
Potency [15]: inactive

N/C(=N\N=C\c1ccc(Cl)cc1)N/N=C/c1ccc(Cl)cc1
Potency [1]: 23.9 µM (active)
Potency [2]: inactive
Potency [3]: 29.8 µM (active)
Potency [9]: 23.9 µM (active)
Potency [12]: 23.9 µM (active)
Potency [14]: 23.9 µM (active)
